Hits are enriched below; roughly 1.3% of the tested compounds scored in any of these assays.
Yeast superoxide – caloric restriction mimetics inhibiting age-related superoxide in yeast | S. cerevisiae aged cells, superoxide DHE fluorescence; active compounds read low | superoxide response (% of plate mean), % at 10 µM | 330,000 compounds, 0.18% hits | AID 2690;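 active means superoxide response under a set limit, about three screen SD below normal, cut at about 65% in these data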;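 further: yeast aged for seven days with compound at 30 °C before DHE staining; 100% = average MFI of all compound-treated wells on the plate with controls excluded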
PvdQ inh – P. aeruginosa PvdQ acylase inhibition. purified PvdQ acylase, fluorescence plate reader. inhibition, % at 10 µM. 340,000 compounds, 0.063% hits; in the data active means inhibition above about 30%, passing the limit was not always enough;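 further: 0% = vehicle neutral wells and 100% = reference inhibitor wells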
MOR-DOR ag – OPRM1-OPRD1 heterodimerization agonism; 340,000 compounds, 0.3% hits; P35372+P41143; activation, % at 9.3 µM; cells, luminescence;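 further: 0% = vehicle-treated cells and 100% = reference agonist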
Target sequence (P35372 whole entry, looked up): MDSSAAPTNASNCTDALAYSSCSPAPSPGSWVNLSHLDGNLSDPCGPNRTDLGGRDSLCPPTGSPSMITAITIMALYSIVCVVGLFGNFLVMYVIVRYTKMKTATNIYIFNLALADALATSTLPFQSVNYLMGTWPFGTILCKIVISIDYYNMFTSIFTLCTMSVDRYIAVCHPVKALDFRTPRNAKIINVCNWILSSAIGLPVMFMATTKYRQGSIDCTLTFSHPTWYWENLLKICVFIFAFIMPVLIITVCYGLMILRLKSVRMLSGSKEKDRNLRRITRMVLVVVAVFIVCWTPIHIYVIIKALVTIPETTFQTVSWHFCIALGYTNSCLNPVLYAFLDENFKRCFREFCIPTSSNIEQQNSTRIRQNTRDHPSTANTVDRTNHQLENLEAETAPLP
Target sequence (P41143 whole entry, looked up): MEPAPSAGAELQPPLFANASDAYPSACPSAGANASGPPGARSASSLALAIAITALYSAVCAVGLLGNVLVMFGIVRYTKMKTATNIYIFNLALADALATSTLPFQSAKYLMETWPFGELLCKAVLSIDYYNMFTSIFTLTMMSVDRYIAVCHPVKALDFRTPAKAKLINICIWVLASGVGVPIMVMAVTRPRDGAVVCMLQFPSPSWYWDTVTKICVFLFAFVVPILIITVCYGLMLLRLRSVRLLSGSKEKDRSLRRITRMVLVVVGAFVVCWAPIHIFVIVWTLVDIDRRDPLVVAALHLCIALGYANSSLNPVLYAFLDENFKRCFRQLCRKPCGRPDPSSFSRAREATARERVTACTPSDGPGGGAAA
HTR5A inv ag – inverse agonist of human HTR5A in OPRM1-OPRD1 counter-screen; P47898; HTR5A cell line, luminescence, inverse agonism; inhibition, % at 9.3 µM; 340,000 compounds, 0.083% hits; AID 504634; in the data active means inhibition mostly above about 23%, no sharp cut-off; inactive means mostly below about 18%;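 further: 0% = cells with DMSO and 100% = no-cell wells with DMSO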
HTR5A ag – activates human HTR5A in OPRM1-OPRD1 agonist counter-screen | HTR5A agonist assay, luminescence, cell-based | P47898 | 340,000 compounds, 0.61% hits | activation, % at 9.3 µM; in the data active means activation mostly above about 9.5%, no sharp cut-off; inactive means mostly below about 7.6%;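 further: 0% = cells with vehicle only and 100% = reference agonist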
MOR-DOR inv ag – mu-delta opioid heterodimer inverse agonism; 340,000 compounds, 0.21% hits; inhibition, % at 9.3 µM; P35372+P41143; cell-based MOR-DOR heterodimer luminescence; AID 504357; in the data active means inhibition above about 22%, passing the limit was not always enough;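 further: 0% = cells with DMSO and 100% = wells without cells with DMSO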
OPRM1-D1 ag cf – OPRM1-OPRD1 heterodimer agonism, confirmation; cells, MOR-DOR heterodimerization, luminescence complementation; shares compounds with MOR-DOR ag; 830 compounds, 45% hits; activation, % at 9.3 µM;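 further: 0% = vehicle-treated cells and 100% = reference agonist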
HTR5A ag ctr2 – counter-screen for OPRM1-OPRD1 agonists: human HTR5A agonism; activation, % at 9.3 µM; AID 504905; shares compounds with MOR-DOR ag; HTR5A agonist counterscreen, cell luminescence; 830 compounds, 8% hits; in the data active means activation above about 17%;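 further: 0% = vehicle-treated cells and 100% = reference agonist response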
* hit, by the source's call; i = inactive; . = no result given. Unless noted, no stated cut-off is given here; in the data, active means activation above about 18%; inactive means the rest.

SMILES	Yeast superoxide	PvdQ inh	MOR-DOR ag	HTR5A inv ag	HTR5A ag	MOR-DOR inv ag	OPRM1-D1 ag cf	HTR5A ag ctr2
c1ccc(C2(N3CCCCC3)CCCCC2)cc1	97.6	-10.5	373.9*	17.9	-7.7	i	345.9*	-1.8
N#CC(CCN1CCOCC1)(c1ccccc1)c1ccccc1	109.5	5.9	-4.1	2.3	-0.6	21.3	.	.
CC12CC[C@H]3[C@@H](CCC4(O)C[C@H](O)CCC34/C=N/NC(=O)c3ccccc3O)C1(O)CCC2C1=CC(=O)OC1 (stereo partly specified)	100.3	-7.5	34.8*	-29.5	9.4	-184.2	8.7	-0.1
CCC(=O)OC1(c2ccccc2)CCN(C)CC1C (stereo unspecified)	113.8	-12.7	.	.	.	.	.	.
CN(C)C1(CNC(=O)Nc2ccc(Cl)c(Cl)c2)CCCCC1	93.5	3.1	67.4*	-19.0	7.1	-358.3	-0.8	-4.3
CCC(C)N1C(=O)NC(=O)C2(Cc3c(ccc4ccccc34)N(C)C2)C1=O (stereo unspecified)	99.4	-9.1	20.2*	-29.7	13.5	-126.1	214.6*	-1.2
COC1=CC2C3Cc4ccc(OC)c(O)c4C2(CCN3C)CC1=O (stereo unspecified)	125.3	-10.3	-0.7	-20.2	8.2	3.1	.	.
CCC(=O)C(CCN1CCOCC1)(c1ccccc1)c1ccccc1	95.2	-3.1	271.4*	2.8	0.7	i	250.2*	-1.1
O=C(O)C1CC2(Cl)C(Cl)=C(Cl)C1(Cl)C2(Cl)Cl (stereo unspecified)	.	6.8	-3.3	1.3	-0.3	15.9	.	.
CCC1(CC)C(=O)NC(=O)N(c2ccccc2)C1=O	.	-25.6	0.3	24.1	-2.4	-1.4	.	.
Cc1cc(C=O)c(C)n1C1CC1	93.5	-2.1	-2.9	11.8	-4.7	13.8	.	.
CC(C)C(=O)Nc1ccc(S(=O)(=O)N2CC3CC(C2)c2cccc(=O)n2C3)cc1 (stereo unspecified)	92.6	-6.7	-1.5	11.9	1.0	10.2	.	.
COC(=O)C1=C(c2ccc(F)cc2OCc2ccccc2)C[C@@H]2CC[C@H]1N2C(=O)NCc1cccc(C(F)(F)F)c1	92.1	-5.4	-1.6	-14.5	-5.2	8.5	.	.
CC1OC(OC2CC(O)C3(CO)C4C(O)CC5(C)C(C6=CC(=O)OC6)CCC5(O)C4CCC3(O)C2)C(O)C(O)C1O (stereo unspecified)	.	-16.4	80.0*	0.1	26.1*	-403.7	5.0	3.3
CCC(COC(=O)c1cc(OC)c(OC)c(OC)c1)(c1ccccc1)N(C)C (stereo unspecified)	82.4	-3.3	54.4*	16.7	-4.7	-294.3	50.7*	13.5
Clc1cccc(CNCCc2ccc3c(c2)OCO3)c1	100.4	-12.4	2.4	19.1	-5.4	-11.0	.	.
COC(=O)C1=CO[C@@H](C)[C@@H]2CN(CCc3c[nH]c4ccccc34)CC[C@H]12	96.0	14.6	91.6*	-12.6	-8.1	i	122.8*	1.0
CN1CCC23c4c5ccc(O)c4O[C@@H]2[C@H](O)C=CC3C1C5 (stereo partly specified)	119.2	-4.8	.	4.7	-2.0	.	.	.
COC(=O)C1=COC(C)C2CN3CCC4(C(=O)Nc5ccccc54)C3CC12 (stereo unspecified)	87.4	-1.9	-0.8	21.2	1.4	3.8	.	.
CC1CC(OC(=O)c2ccccc2)(c2ccccc2)C(C)CN1C (stereo unspecified)	96.8	-3.3	-5.0	5.2	-2.2	24.9	.	.
COC(=O)C1=C(c2cc3ccccc3o2)C[C@@H]2CC[C@H]1N2C(=O)NCCO	94.0	-2.4	-2.5	-17.1	6.4	14.6	.	.
O=C(c1cccc2ccccc12)C1CCCN(C2CCC2)C1 (stereo unspecified)	92.6	-9.1	-0.7	-10.7	-1.9	3.6	.	.
CN1CC[C@]23c4c5ccc(O)c4OC2[C@H](O)C=CC3[C@H]1C5 (stereo partly specified)	95.4	1.3	.	-0.5	0.2	.	.	4.6
COc1ccc(C(CN(C)C)C2(O)CCCCC2)cc1 (stereo unspecified)	91.2	-13.6	-2.2	-18.4	-3.4	12.2	.	.
CCC(=O)OC1(c2cccc(C)c2)CC(C)N(C)CC1C (stereo unspecified)	92.7	-1.9	64.2*	3.0	-1.2	-313.3	65.8*	-0.1
SMILES	Yeast superoxide	PvdQ inh	MOR-DOR ag	HTR5A inv ag	HTR5A ag	MOR-DOR inv ag	OPRM1-D1 ag cf	HTR5A ag ctr2
C[C@@H]1O[C@@H](O[C@@H]2C=C3CCC4C(CC[C@]5(C)[C@@H](c6ccc(=O)oc6)CC[C@]45O)[C@@]3(C)CC2)[C@H](O)[C@H](O)[C@H]1O (stereo partly specified)	104.3	6.8	70.6*	-106.5	29.8*	-381.5	33.8*	27.2*
C[C@H]1CCCC(=O)CCC/C=C/c2cc(O)cc(O)c2C(=O)O1	104.5	-9.9	2.9	-23.9	-4.4	-15.8	.	.
CC1(C)CC(CCNCc2ccc3c(c2)OCO3)(Cc2ccccc2)CCO1 (stereo unspecified)	128.0	6.5	30.9*	3.0	-1.1	-162.8	27.6*	-4.1
COc1ccc(CNCCc2c[nH]c3ccccc23)c(OC)c1C	112.9	9.2	21.3*	-24.6	6.6	-95.3	48.2*	15.1
O=P1(N(CCCl)CCCl)NCCCO1 (stereo unspecified)	96.6	-10.7	-1.5	-32.8	-2.8	8.2	.	.
COC(=O)C1=C(c2cccc(OCc3ccccc3)c2)C[C@@H]2CC[C@H]1N2C(=O)NCCN1CCOCC1	94.3	-4.5	-2.2	-6.5	2.2	12.8	.	.
Cc1cc(NC(=O)CCl)nn1C	88.5	7.3	91.3*	-18.5	6.5	-468.6	1.1	1.9
CCC(=O)OC1(Cc2ccc(CC)cc2)CC(C)N(C)CC1C (stereo unspecified)	100.6	-6.0	20.2*	-44.2	1.0	-105.8	1.7	1.3
COc1ccc2c(c1O)[C@]13CCN(C)[C@H](C2)[C@@H]1CCC(=O)C3	100.9	-8.0	96.4*	-15.7	5.0	i	23.3*	-0.9
COc1ccc(C(CNC(=O)CCc2ccsc2)N(C)C)cc1 (stereo unspecified)	98.9	-0.1	404.6*	12.8	2.0	i	55.0*	-3.3
OC(CN1CCC(c2c[nH]c3ccccc23)CC1)C(F)(F)F (stereo unspecified)	94.7	-13.1	0.2	6.5	-1.8	-0.8	.	.
CC1[C@H]2Cc3ccc(O)cc3[C@]1(C)CCN2CCc1ccccc1 (stereo partly specified)	100.3	-15.0	338.9*	18.9	-8.2	i	315.0*	0.3
